Records with an inconclusive call do not appear. Active and inactive are the calls of the source. Unless noted, calls follow the shape of the dose curve; as a rule, active = well fitted curve in the direction sought with a large enough effect in the repeat runs; inconclusive = weak or mixed curves; inactive = no such curve, though single readings can be large; an effect the other way counts as inactive or inconclusive.
Experiments:
[1] = qHTS assay to identify small molecule agonists of the NFkB signaling pathway (AID 1159509; active = well fitted curve in the direction sought with a large enough effect in the signal ratio in the repeat runs, not every such curve was filed as active; the % refers to the signal ratio; also: series mostly up to about 61 µM; % is scaled to controls: 0 for no effect and ±100 for the full control effect)
Method in brief: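 Agonist activity was read as beta-lactamase-driven FRET change (460 and 530 nm emission, 405 nm excitation) following 1.5 hr substrate loading at room temperature. Beforehand, ME-180 NFkB-bla reporter cells were treated with compounds for 5 hr at 37 C.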

[2] = qHTS assay to identify small molecule agonists of the NFkB signaling pathway - cell viability counter screen (AID 1159515; calls by dose curve; also: series mostly up to about 61 µM; % is scaled to controls: 0 for no effect and ±100 for the full control effect; nearly all actives have a fitted effect of over 55% in size)
Method in brief: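 Read by CellTiter-Glo luminescence (30 min, room temperature) in the wells also used for the beta-lactamase FRET read. ME-180 NFkB-bla cells at 2,000 per well were plated overnight, then exposed to compound for 5 hr at 37 C.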

[3] = qHTS assay to identify small molecule agonists of the endoplasmic reticulum stress response signaling pathway (AID 1159516; active = well fitted activation curve with a large enough effect in the signal ratio in the repeat runs, not every such curve was filed as active; the % refers to the signal ratio; also: % is scaled to controls: 0 for no effect and ±100 for the full control effect)
Method in brief: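 Ratiometric FRET readout (405 nm excitation; 460 and 530 nm emission) of a beta-lactamase gene driven by the ER stress response element, after 2 hr substrate loading. HeLa ESRE-bla cells were seeded overnight and treated with compounds for only 5 hr at 37 C.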

[4] = qHTS assay to identify small molecule agonists of the endoplasmic reticulum stress response signaling pathway - cell viability counter screen (AID 1159517; calls by dose curve; also: series mostly up to about 61 µM; % is scaled to controls: 0 for no effect and ±100 for the full control effect; nearly all actives have a fitted effect of over 50% in size)
Method in brief: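 Cpd-treated ESRE-bla HeLa (5 hr, 37 C) → LiveBLAzer 2 hr RT → CellTiter-Glo 30 min RT → luminescence.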

[5] = qHTS assay to identify small molecule antagonists of the retinoid-related orphan receptor gamma (ROR-gamma) signaling pathway - cell viability counter screen (AID 1159520); also: % is scaled to controls: 0 for no effect and ±100 for the full control effect; nearly all actives have a fitted effect of over 50% in size
Method in brief: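 Tet-on ROR gamma CHO cells (1,000/well) were plated 4 hr, given compounds in DMSO for 2 hr at 37 C, then induced with 1 uM final doxycycline for 16 hr. Viability was read as ATP by CellTiter-Glo luminescence after 30 min.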

[6] = target: Nuclear receptor ROR-gamma (Homo sapiens) (UniProt P51449); experiment: qHTS assay to identify small molecule antagonists of the retinoid-related orphan receptor gamma (ROR-gamma) signaling pathway (AID 1159521;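 also: CHO cells with doxycycline inducible ROR-gamma driving an RORE luciferase reporter; top concentration of the series differs between compounds; % is scaled to controls: 0 for no effect and ±100 for the full control effect; nearly all actives have a fitted effect of over 50% in size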)
Method in brief: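 RORγ antagonism is scored from reduced reporter luminescence in Tet-on CHO cells. Induction used 1 uM final doxycycline hyclate for 16 h at 37 C, following a 2 h compound exposure.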

[7] = qHTS assay to identify small molecule agonists of the AP-1 signaling pathway - cell viability counter screen (AID 1159525; calls by dose curve; also: nearly all actives have a fitted effect of over 55% in size)
Method in brief: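 Each titration point was normalised to DMSO and tetra n-octyl ammonium bromide controls. The read was Cell Titer Glo luminescence after 30 min at RT, following 5 h compound exposure of ME-180 AP-1-bla cells at 37 °C.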

[8] = qHTS assay to identify small molecule agonists of the AP-1 signaling pathway (AID 1159526; calls by dose curve; also: % is scaled to controls: 0 for no effect and ±100 for the full control effect)
[9] = qHTS assay to identify small molecule agonists of the peroxisome proliferator-activated receptor delta (PPARd) signaling pathway - cell viability counter screen (AID 743211); also: % is scaled to controls: 0 for no effect and ±100 for the full control effect; nearly all actives have a fitted effect of over 55% in size
Method in brief: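 Viability of GeneBLAzer PPARd UAS-bla HEK293H cells was assessed after 17 h compound incubation at 37C, using CellTiter-Glo reagent added after the reporter read and luminescence recorded 30 min later.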

[10] = target: Peroxisome proliferator-activated receptor delta (Homo sapiens) (UniProt Q03181); experiment: qHTS assay to identify small molecule agonists of the peroxisome proliferator-activated receptor delta (PPARd) signaling pathway (AID 743212; calls by dose curve; also: % is scaled to controls: 0 for no effect and ±100 for the full control effect)
Peroxisome proliferator-activated receptor delta (Homo sapiens), sequence (Q03181 whole entry, looked up): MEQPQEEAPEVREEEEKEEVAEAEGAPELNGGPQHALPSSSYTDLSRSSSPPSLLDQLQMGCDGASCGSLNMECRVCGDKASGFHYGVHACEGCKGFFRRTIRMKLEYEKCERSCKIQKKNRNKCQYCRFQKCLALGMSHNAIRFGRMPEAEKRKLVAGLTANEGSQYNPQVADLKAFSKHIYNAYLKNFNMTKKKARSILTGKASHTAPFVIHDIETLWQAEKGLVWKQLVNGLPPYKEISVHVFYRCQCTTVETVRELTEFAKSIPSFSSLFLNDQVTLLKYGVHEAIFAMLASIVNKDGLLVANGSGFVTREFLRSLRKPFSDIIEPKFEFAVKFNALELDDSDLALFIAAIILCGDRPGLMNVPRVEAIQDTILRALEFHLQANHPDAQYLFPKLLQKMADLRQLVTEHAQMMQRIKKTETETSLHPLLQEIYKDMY
Method in brief: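 Cells expressing a UAS-driven beta-lactamase reporter (PPARd-bla HEK293H) were given test compounds after a 5 h settle and kept at 37 C. Reporter activity was then measured as FRET fluorescence using LiveBLAzer B/G substrate.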

[11] = qHTS assay to identify small molecule antagonists of the peroxisome proliferator-activated receptor delta (PPARd) signaling pathway - cell viability counter screen (AID 743213); also: % is scaled to controls: 0 for no effect and ±100 for the full control effect; nearly all actives have a fitted effect of over 50% in size
Method in brief: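 Same-well viability: cells pre-incubated 5 h, dosed with compound plus 300 nM L165041, kept 17 h at 37 C, FRET substrate 2 h RT, then CellTiter-Glo 30 min RT and luminescence.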

[12] = target: Peroxisome proliferator-activated receptor delta (Homo sapiens) (UniProt Q03181); experiment: qHTS assay to identify small molecule antagonists of the peroxisome proliferator-activated receptor delta (PPARd) signaling pathway (AID 743215; active = well fitted inhibition curve with a large enough effect in the signal ratio in the repeat runs, not every such curve was filed as active; the % refers to the signal ratio)
Method in brief: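 Agonist L165041 (300 nM final) added with compound to PPARd-bla HEK293H UAS-bla reporter cells; 17 h incubation at 37 C. Read-out: LiveBLAzer FRET substrate, 2 h at room temperature, fluorescence intensity.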

[13] = qHTS assay to identify small molecule agonists of the farnesoid-X-receptor (FXR) signaling pathway - cell viability counter screen (AID 743218); also: % is scaled to controls: 0 for no effect and ±100 for the full control effect; nearly all actives have a fitted effect of over 45% in size
Method in brief: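 Viability counter screen in the same wells: CellTiter-Glo luminescence, 30 min room-temperature incubation, measured after the beta-lactamase read. Cells were GeneBLAzer FXR-UAS-bla HEK 293T, compound-treated 16 h at 37C.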

[14] = qHTS assay to identify small molecule antagonists of the farnesoid-X-receptor (FXR) signaling pathway - cell viability counter screen (AID 743221; active = well fitted cell-killing curve with a large enough effect in the repeat runs, not every such curve was filed as active)
Method in brief: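 Quantitative HTS of the Tox21 10K library run in parallel with the beta-lactamase reporter read. HEK 293T cells carrying a UAS-driven bla reporter got compound and 50 uM CDCA (final) for 16 h; ATP-based luminescence followed.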

[15] = target: Vitamin D3 receptor (Homo sapiens) (UniProt P11473); experiment: qHTS assay to identify small molecule agonists of the vitamin D receptor (VDR) signaling pathway (AID 743222; calls by dose curve; also: % is scaled to controls: 0 for no effect and ±100 for the full control effect)
Vitamin D3 receptor (Homo sapiens), sequence (P11473 whole entry, looked up): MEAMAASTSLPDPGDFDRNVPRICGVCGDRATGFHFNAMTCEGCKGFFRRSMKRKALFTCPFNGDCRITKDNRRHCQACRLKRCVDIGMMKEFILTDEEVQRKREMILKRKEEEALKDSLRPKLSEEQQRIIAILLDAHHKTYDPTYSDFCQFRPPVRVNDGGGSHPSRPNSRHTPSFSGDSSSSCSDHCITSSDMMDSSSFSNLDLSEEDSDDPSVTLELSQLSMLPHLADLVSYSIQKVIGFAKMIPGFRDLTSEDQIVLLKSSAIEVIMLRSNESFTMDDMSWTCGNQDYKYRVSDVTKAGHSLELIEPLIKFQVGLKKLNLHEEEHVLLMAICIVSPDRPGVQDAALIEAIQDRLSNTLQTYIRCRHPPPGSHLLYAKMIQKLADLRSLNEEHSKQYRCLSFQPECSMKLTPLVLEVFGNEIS
Method in brief: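 Agonist mode, beta-lactamase reporter: fluorescence from LiveBLAzer B/G FRET substrate (2 h, room temperature) read after 16 h compound treatment at 37 C of VDR-bla cells, which were pre-incubated 4 h after seeding.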

[16] = target: Vitamin D3 receptor (Homo sapiens) (UniProt P11473); experiment: qHTS assay to identify small molecule antagonists of the vitamin D receptor (VDR) signaling pathway (AID 743223; active = well fitted inhibition curve with a large enough effect in the signal ratio in the repeat runs, not every such curve was filed as active; the % refers to the signal ratio; also: % is scaled to controls: 0 for no effect and ±100 for the full control effect)
Method in brief: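 Fluorescence from LiveBLAzer B/G FRET substrate, read after 2 h at room temperature, reflects beta-lactamase reporter activity in VDR-bla cells treated 16 h at 37C with compounds and agonist 1alpha,25-dihydroxyvitamin D3 (3 nM final).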

[17] = qHTS assay to identify small molecule agonists of the vitamin D receptor (VDR) signaling pathway - cell viability counter screen (AID 743224)
Method in brief: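 Counter screen run in the same wells as the VDR-bla reporter assay: CellTiter-Glo luminescence, 30 min at room temperature, after 16 h compound treatment at 37C of cells pre-plated for 4 h.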

[18] = qHTS assay to identify small molecule antagonists of the vitamin D receptor (VDR) signaling pathway - cell viability counter screen (AID 743225)
Method in brief: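 Cells (VDR-UAS-bla HEK 293T) are plated, rested 4 h at 37C, dosed with compound and 3 nM final 1-alpha,25-dihydroxy vitamin D3, and incubated 16 h. Viability is taken from CellTiter-Glo luminescence in the reporter wells.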

[19] = target: Bile acid receptor (Homo sapiens) (UniProt Q96RI1); experiment: qHTS assay to identify small molecule antagonists of the farnesoid-X-receptor (FXR) signaling pathway (AID 743217; active = well fitted inhibition curve with a large enough effect in the signal ratio in the repeat runs, not every such curve was filed as active; the % refers to the signal ratio; also: % is scaled to controls: 0 for no effect and ±100 for the full control effect)
Bile acid receptor (Homo sapiens), sequence (Q96RI1 whole entry, looked up): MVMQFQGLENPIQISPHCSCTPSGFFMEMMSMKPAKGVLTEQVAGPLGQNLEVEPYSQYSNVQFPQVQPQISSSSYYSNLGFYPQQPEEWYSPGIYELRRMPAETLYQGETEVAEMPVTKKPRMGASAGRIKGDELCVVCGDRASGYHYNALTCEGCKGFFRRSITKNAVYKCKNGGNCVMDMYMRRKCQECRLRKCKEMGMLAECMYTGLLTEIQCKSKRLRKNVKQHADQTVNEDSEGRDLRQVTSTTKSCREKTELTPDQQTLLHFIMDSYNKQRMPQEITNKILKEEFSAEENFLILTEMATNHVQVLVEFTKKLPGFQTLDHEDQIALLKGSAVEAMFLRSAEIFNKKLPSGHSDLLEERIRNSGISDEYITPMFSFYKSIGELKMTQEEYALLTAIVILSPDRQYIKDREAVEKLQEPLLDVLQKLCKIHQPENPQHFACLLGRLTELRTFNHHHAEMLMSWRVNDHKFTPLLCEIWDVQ
Method in brief: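 Antagonist mode: chenodeoxycholic acid at 50 uM final stimulates a UAS-driven beta-lactamase reporter in HEK 293T FXR-bla cells during 16 h, 37C compound exposure. Read-out is FRET substrate fluorescence after 2 h at room temperature.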

[20] = target: Bile acid receptor (Homo sapiens) (UniProt Q96RI1); experiment: qHTS assay to identify small molecule agonists of the farnesoid-X-receptor (FXR) signaling pathway (AID 743220; active = well fitted activation curve with a large enough effect in the signal ratio in the repeat runs, not every such curve was filed as active; the % refers to the signal ratio; also: % is scaled to controls: 0 for no effect and ±100 for the full control effect)
Method in brief: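 FXR-UAS-bla HEK 293T cells carrying a UAS-driven beta-lactamase reporter were plated for 5 h at 37C/5% CO2, then exposed to DMSO-dissolved Tox21 10K compounds for 16 h at 37C. A LiveBLAzer B/G FRET substrate was loaded for 2 h at room temperature before fluorescence reading.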

O=C(c1ccccc1)C1CCCCC1
inactive: outcome [1] | outcome [2] | outcome [3] | outcome [4] | outcome [5] | Potency [6] | Potency [7] | outcome [8]

Cc1cccc(C)c1NC(=O)C(C)N (stereo unspecified)
inactive: Potency [9] | outcome [10] | Potency [11] | Potency [12] | Potency [13] | Potency [14] | outcome [15] | outcome [16] | Potency [17] | Potency [18] | outcome [1] | outcome [2] | outcome [3] | outcome [4] | outcome [5] | Potency [6] | Potency [7] | outcome [8]

O=C1CC2CC1C1CCCC21 (stereo unspecified)
inactive: Potency [9] | outcome [10] | Potency [11] | Potency [12] | outcome [19] | Potency [13] | outcome [20] | Potency [14] | Potency [17] | outcome [1] | outcome [2] | outcome [3] | outcome [4] | outcome [5] | Potency [6] | Potency [7] | outcome [8]

O=c1[nH]c(=O)n([C@H]2C[C@H](O)[C@@H](CO)O2)cc1I
inactive: Potency [9] | outcome [10] | Potency [11] | Potency [12] | Potency [13] | Potency [14] | outcome [15] | outcome [16] | Potency [17] | Potency [18] | outcome [1] | outcome [2] | outcome [3] | outcome [4] | outcome [5] | Potency [6] | Potency [7] | outcome [8]

O=C(O)Cc1ccc(CCNS(=O)(=O)c2ccc(Cl)cc2)cc1
inactive: Potency [9] | outcome [10] | Potency [11] | Potency [12] | outcome [19] | Potency [13] | outcome [20] | Potency [14] | Potency [17] | outcome [1] | outcome [2] | outcome [3] | outcome [4] | outcome [5] | Potency [6] | Potency [7] | outcome [8]

CC(C)NC(=O)NC(C)C
inactive: Potency [9] | outcome [10] | Potency [11] | Potency [12] | outcome [19] | outcome [20] | Potency [14] | outcome [15] | outcome [16] | Potency [17] | Potency [18] | outcome [1] | outcome [2] | outcome [3] | outcome [4] | outcome [5] | Potency [6] | Potency [7] | outcome [8]

COC(=O)CCSCCC(=O)OC
inactive: Potency [9] | outcome [10] | Potency [11] | Potency [12] | outcome [19] | outcome [20] | outcome [1] | outcome [2] | outcome [3] | outcome [4] | outcome [5] | Potency [6] | Potency [7] | outcome [8]

CCN(CC)CCNC(=O)c1cc(S(C)(=O)=O)ccc1OC
inactive: Potency [9] | outcome [10] | Potency [11] | Potency [12] | Potency [13] | Potency [14] | Potency [17] | Potency [18] | outcome [1] | outcome [2] | outcome [3] | outcome [4] | outcome [5] | Potency [6] | Potency [7] | outcome [8]

COc1cc(C(=O)N2CCCCCCC2)cc(OC)c1OC
inactive: Potency [9] | outcome [10] | Potency [12] | outcome [19] | Potency [13] | outcome [20] | Potency [14] | outcome [15] | Potency [17] | Potency [18] | outcome [1] | outcome [2] | outcome [3] | outcome [4] | outcome [5] | Potency [6] | Potency [7] | outcome [8]

CC(C)(C)c1nnc(NS(=O)(=O)c2ccccc2)s1
inactive: Potency [9] | outcome [10] | Potency [11] | Potency [12] | Potency [13] | outcome [15] | outcome [16] | Potency [18] | outcome [1] | outcome [2] | outcome [3] | outcome [4] | outcome [5] | Potency [6] | Potency [7] | outcome [8]

O=Cc1cccc([N+](=O)[O-])c1
inactive: Potency [9] | outcome [10] | Potency [11] | Potency [12] | Potency [13] | Potency [14] | outcome [15] | outcome [16] | Potency [17] | Potency [18] | outcome [1] | outcome [2] | outcome [3] | outcome [4] | outcome [5] | Potency [6] | Potency [7] | outcome [8]

Cc1c(O)cccc1O
inactive: Potency [9] | outcome [10] | Potency [11] | outcome [19] | Potency [13] | outcome [20] | Potency [14] | outcome [15] | outcome [16] | Potency [17] | Potency [18] | outcome [1] | outcome [2] | outcome [3] | outcome [4] | outcome [5] | Potency [6] | Potency [7] | outcome [8]

CN1CCC(=C2c3ccccc3CC(=O)c3sccc32)CC1
inactive: Potency [9] | outcome [10] | Potency [12] | outcome [19] | Potency [13] | outcome [20] | Potency [14] | outcome [15] | outcome [16] | Potency [18] | outcome [1] | outcome [2] | outcome [3] | outcome [4] | outcome [5] | Potency [6] | Potency [7] | outcome [8]

OCCCC1CCCCC1
inactive: Potency [9] | outcome [10] | Potency [11] | Potency [12] | Potency [13] | Potency [14] | Potency [17] | outcome [1] | outcome [2] | outcome [3] | outcome [4] | outcome [5] | Potency [6] | Potency [7] | outcome [8]

Cc1cccn2c(=O)c(-c3nnn[nH]3)cnc12
inactive: Potency [9] | outcome [10] | Potency [11] | Potency [14] | Potency [17] | Potency [18] | outcome [1] | outcome [2] | outcome [3] | outcome [4] | activity, negative = cytotoxicity [5] 0.0857% [at 19 µM] | Potency [6] | viability change, negative = cytotoxic [7] -0.287% [at 15.8 µM] | outcome [8]

CC(=O)CC(C)(C)C1CCCCC1
inactive: Potency [9] | outcome [10] | Potency [11] | Potency [12] | Potency [13] | Potency [14] | Potency [17] | Potency [18] | outcome [1] | outcome [2] | outcome [3] | outcome [4] | outcome [5] | Potency [6] | Potency [7] | outcome [8]

From PubChem BioAssay (Tox21)
